Test results reported in ChEMBL document CHEMBL3988442, “University of Dundee, Small-Polar-MMV Screening Library” (2021).
Entries with a potency or affinity are not part of this list.

Molecular target: T1, Ubiquitin-activating enzyme e1, putative (Leishmania donovani (strain BPK282A1)) (UniProt E9BSI1)
T1 sequence (whole entry): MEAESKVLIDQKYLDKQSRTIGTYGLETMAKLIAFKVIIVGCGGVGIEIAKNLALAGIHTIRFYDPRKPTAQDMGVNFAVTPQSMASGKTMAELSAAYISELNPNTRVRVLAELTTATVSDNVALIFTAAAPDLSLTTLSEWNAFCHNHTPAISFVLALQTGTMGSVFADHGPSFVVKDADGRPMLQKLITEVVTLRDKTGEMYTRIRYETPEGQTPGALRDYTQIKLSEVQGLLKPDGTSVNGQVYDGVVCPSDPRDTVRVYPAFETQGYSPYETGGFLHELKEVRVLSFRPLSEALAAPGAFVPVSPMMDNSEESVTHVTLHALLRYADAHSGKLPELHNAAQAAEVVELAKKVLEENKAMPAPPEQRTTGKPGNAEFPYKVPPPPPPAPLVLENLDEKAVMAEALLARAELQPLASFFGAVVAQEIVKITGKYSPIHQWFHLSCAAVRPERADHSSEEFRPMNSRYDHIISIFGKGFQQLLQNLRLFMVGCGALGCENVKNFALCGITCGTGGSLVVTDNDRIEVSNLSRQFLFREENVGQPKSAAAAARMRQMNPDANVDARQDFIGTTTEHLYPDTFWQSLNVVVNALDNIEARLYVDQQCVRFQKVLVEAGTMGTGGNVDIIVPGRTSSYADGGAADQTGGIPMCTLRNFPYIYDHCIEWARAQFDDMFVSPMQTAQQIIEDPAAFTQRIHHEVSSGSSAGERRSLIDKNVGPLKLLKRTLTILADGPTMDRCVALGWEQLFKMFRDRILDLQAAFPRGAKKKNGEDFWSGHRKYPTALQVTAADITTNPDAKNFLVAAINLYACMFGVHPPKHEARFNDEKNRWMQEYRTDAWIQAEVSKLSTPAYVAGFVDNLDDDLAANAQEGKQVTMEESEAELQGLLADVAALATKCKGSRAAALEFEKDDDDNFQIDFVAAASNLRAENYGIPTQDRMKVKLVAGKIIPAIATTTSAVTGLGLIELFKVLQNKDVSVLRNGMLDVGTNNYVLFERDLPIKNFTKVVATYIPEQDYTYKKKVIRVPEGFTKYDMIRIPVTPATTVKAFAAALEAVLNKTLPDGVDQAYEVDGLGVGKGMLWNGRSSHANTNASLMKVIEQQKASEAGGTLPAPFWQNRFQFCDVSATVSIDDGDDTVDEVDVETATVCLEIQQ
Assay: Leishmania donovani Ubiquitin Activating Enzyme (LdE1)
Assay type: functional
Design: scale not given: direction of the effect not stated beside the values
Details: 30 µM

SMILES | Percent Effect
CCN(CC1CN(CCc2ccccn2)CCO1)c1cccnn1 (stereo not given) | 0%
O=C(NCc1ccc(-n2cncn2)nc1)c1ccoc1 | 0%
Cc1ccsc1C(=O)N1CC(C(=O)N2CCOCC2)C2(CCOCC2)C1 (stereo not given) | 2.6%
Cn1ncc2c(=O)[nH]c(CN3CCCC3CC3CCCCC3)nc21 (stereo not given) | 21.1%
CCN1C[C@H]2CCN(C(C)=O)CC[C@H]2S1(=O)=O | 9.33%
COc1ccc(-c2nc(CN3CCOCS3(=O)=O)c(C)o2)cc1 | 8%
Cn1nc(C2CN(C(=O)c3cscn3)C2)c2nccnc21 | 17.6%
c1coc(CN2CCCC3(COCCN(Cc4c[nH]nn4)C3)C2)c1 (stereo not given) | 8%
COCCO[C@@H]1C[C@H]2CN(C(=O)c3cnccn3)CCN2C1 | 5.33%
CC(=O)N1CCC(C(=O)c2cc(C)cnc2N)CC1 | 10.7%
Cc1ccc(C(=O)N(C)Cc2cc(Br)cs2)c(=O)[nH]1 | 7.89%
Cc1nc(C)n(CC2CN(CCc3ccncc3)CCO2)n1 (stereo not given) | 5.48%
CN(CC(N)=O)S(=O)(=O)c1ccc(F)cc1Cl | -5.48%
CC(=O)NCC1CCN(CC2CCOc3ccccc3C2)CC1 (stereo not given) | 15.3%
Cc1nn(-c2ccccc2)nc1C(=O)N1CCCC1c1cnn(C)c1 (stereo not given) | 0%
CCC1=N[C@@]2(CC[C@@H]3CN(CC4CC4)C[C@@H]32)C(=O)N1C | 10.8%
Cc1cccc2c1OCCC2NCc1c(C)nn(C)c1N(C)C (stereo not given) | 18.4%
Cc1ccc(CN2C[C@@H]3COC[C@@H](NS(C)(=O)=O)[C@@H]3C2)o1 | 2.67%
CN(Cc1ccc(Cl)s1)C(=O)NCc1nnc2n1CCC2 | 21.1%
Cn1cnc(S(=O)(=O)N2CCN(Cc3ccco3)CC2)c1Cl | 4.17%
